High-throughput results as filed in PubChem BioAssay.
Hits are enriched below; roughly 4% of the tested compounds scored in any of these assays.
Wnt act – activates Wnt/beta-catenin signaling in a reporter cell assay; activator, plate reader; activation, % at 9.35 µM; actives 1.2% (n = 300,000); AID 743398; in the data active = activation above about 30%, passing the limit was not always enough; inconclusive = no clear call, values can overlap the other calls;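 also: 0% = neutral control wells and 100% = positive control wells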
esBAF inh – SWI/SNF esBAF complex inhibition. actives 2% (n = 350,000). reporter increase, % at 12.5 µM. mouse ES cells, Bmi1-luciferase knock-in reporter, 24 h; 100% = twice the neutral-well signal. AID 602393; in the data active = activation above about 40%; inconclusive = no clear call, values can overlap the other calls;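 also: 0% = median of the plate's neutral control wells and 100% = double that signal; a rise in the Bmi1 reporter signal indicates esBAF inhibition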
TRPM1 prom inh – inhibitors of MITF-driven TRPM1 promoter in melanoma cells; actives 0.83% (n = 330,000); inhibition, % at 12.5 µM; AID 488899; SK-MEL-5 TRPM1 promoter luciferase, 24 h;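 active = mean inhibition across replicates of 60% or more, whatever share of single replicates reaches that level; inconclusive = some that reach 60%, reason not given; inactive = mean inhibition across replicates below 60%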
MITF TRPM1 HTS – increases MITF-driven TRPM1 promoter luciferase signal. SK-MEL-5 TRPM1-promoter luciferase, 24 h; % of positive control, neutral wells = 0. actives 0.75% (n = 300,000). activation, % at 12.5 µM;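 active = mean activation of at least 80% with every replicate also reaching 80%; inconclusive = mean reaches 80% but some replicate falls short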;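 also: 0% = neutral control wells and 100% = parthenolide positive control wells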
Statin myotox sup – suppressors of simvastatin-induced myotoxicity in C2C12 myotubes. ATP luminescence, 48 h; scaled: DMSO 0, geranylgeraniol control 100. rescue of ATP level, % at 7.49 µM. actives 0.78% (n = 330,000). AID 602340;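 active = mean ATP rescue above about 67%, or every replicate alone reaching that limit, limit read from the data, passing the limit was not always enough; inconclusive = no clear call, values can overlap the other calls; inactive = mean under the limit and some replicate under it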;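 also: myotubes were challenged with 10 µM simvastatin during compound exposure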
EBV LMP1 NFkB – inhibitors of Epstein-Barr LMP1-induced NF-kappaB reporter. LMP1-induced NF-kappaB luciferase reporter cells, luminescence. inhibition, % at 12.5 µM. actives 0.69% (n = 350,000); in the data active = inhibition above about 41%; inconclusive = no clear call, values can overlap the other calls;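 also: 0% = neutral control wells and 100% = reference inhibitor control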
* marks the source's active call; other numbers are inactive results; ? = inconclusive; · = not tested or not shown.

SMILES	Wnt act	esBAF inh	TRPM1 prom inh	MITF TRPM1 HTS	Statin myotox sup	EBV LMP1 NFkB
O=[N+]([O-])c1ccc(NN=Cc2ccc(O)cc2O)nc1	9	-25	1	1	8	3
CSc1ccccc1OCc1cc(C(=O)NCc2cccc(C)n2)no1	26	78*	-93	96*	2	-16
O=C(O)c1ccccc1Nc1cccc(OCc2ccc3ccccc3n2)c1	12	11	0	1	6	82*
Cc1onc(-c2ccccc2Cl)c1C(=O)OCC(=O)Nc1ccc2c(c1)OCO2	·	·	6	-2	·	0
CC(C)(C)n1ncc2c(=O)n(CC(=O)NC3CCCCC3)cnc21	·	44*	-53	53	9	-19
Cc1nnc(SCc2ccc(F)cc2)s1	·	53*	-49	51	6	-5
CCOC(=O)C1CCN(C(=O)c2cc3cc(C)ccc3[nH]2)CC1	34*	19	-41	·	12	-15
O=C1C=C(c2ccccc2)C[C@@H](c2ccc3c(c2)OCO3)C1	0	2	2	2	8	4
C/C(=N/O)c1no[n+]([O-])c1/C(C)=N\O	38*	·	-4	·	·	6
Cc1ccc(C(=O)CCC(=O)Nc2ccccc2C)cc1C	-1	-7	7	·	23	-3
O=C(Nc1nc2ccccc2s1)c1c(F)cccc1Cl	7	52*	-40	43	5	-4
COc1ccc(-c2csc(-n3ncc(C(=O)O)c3C(F)(F)F)n2)cc1	9	?	-37	42	9	0
C[C@@H]1CN([C@@H](C)CO)S(=O)(=O)c2ccc(/C=C/c3ccccc3)cc2O[C@@H]1CN(C)C(=O)NC1CCCC1	·	5	·	·	93*	·
O=C1c2c(O)ccc(O)c2C(=O)c2c(NCCNCCO)ccc(NCCNCCO)c21	-24	-83	95*	-85	-37	67*
CCCC(=O)N1CCN(c2ccc(NC(=O)c3ccc([N+](=O)[O-])o3)cc2)CC1	-8	·	89*	-89	·	-29
CC(C)(O)C(=O)N=Nc1c(O)[nH]c2ccccc12	-4	·	-12	17	·	-10
Cc1cnc(C(=O)OCC(=O)Nc2sc3c(c2C(N)=O)CCCC3)cn1	0	-4	1	0	-3	-3
Cc1ccc(C)c(S(=O)(=O)/N=C2\C=C(NS(=O)(=O)c3ccccc3)C(=O)c3ccccc32)c1	-3	-7	9	-12	-10	1
COc1ccc(/C(N)=N/OC(=O)/C=C/c2ccccc2)cc1	?	27	-27	27	-4	-13
COc1ccc(C(=O)N/C(=C\c2cn(S(=O)(=O)N(C)C)c3ccccc23)C(=O)N2CCOCC2)cc1	-2	2	-12	10	6	3
COc1ccc(CNc2ncccc2[N+](=O)[O-])cc1	8	54*	-36	41	11	-19
O=C(Nn1c(SCc2ccc(F)cc2)nc2ccsc2c1=O)c1ccccc1	5	·	1	0	·	3
O=C(COc1ccccc1Cl)Nc1ccc2c(c1)OCO2	2	36	-121	121*	2	-20
C[C@@H]1CN([C@H](C)CO)C(=O)Cc2cc(NC(=O)Cc3cn(C)c4ccccc34)ccc2O[C@@H]1CN(C)Cc1ccc2c(c1)OCO2	·	0	·	·	86*	·
CS(=O)(=O)c1nc(S(=O)(=O)c2ccc(Cl)cc2)c(N2CCOCC2)s1	-3	4	67*	-73	16	8
SMILES	Wnt act	esBAF inh	TRPM1 prom inh	MITF TRPM1 HTS	Statin myotox sup	EBV LMP1 NFkB
COc1ccc(-c2csc(NC(=O)C3CC(=O)N(c4ccc5c(c4)OCCO5)C3)n2)cc1 (stereo unspecified)	·	·	34	-31	·	10
CCOc1ccc(NC(=O)CCc2nnc3ccc(N4CCC5(CC4)OCCO5)nn23)cc1	1	-1	0	1	14	48*
CC1CC(C)CN(CCCNC(=O)c2ccc3nc(N4CCCCC4)sc3c2)C1 (stereo unspecified)	-4	55*	·	·	-40	-35
O=C(COc1ccc(Br)cc1)NCCNC(=O)c1cccnc1	1	-4	-1	2	-1	-1
CCOC(=O)C1(CCOC)CCN(Cc2nc(-c3cccs3)oc2C)CC1	-2	12	13	-12	86*	3
COc1ccccc1/C=C/C=N/NC(=O)c1cnccn1	0	·	-66	57	·	-11
CCCCN(C(=O)CN1CCOCC1)c1c(N)n(CC(C)C)c(=O)[nH]c1=O	-2	-2	-5	3	-6	-5
Cc1cccc(-c2csc(N)c2C(=O)OC(C)C)c1	-4	-1	-7	7	116*	-4
Cn1cnc(S(=O)(=O)N2CCCCC2c2cc(C(=O)Nc3ccc(F)c(Cl)c3)no2)c1 (stereo unspecified)	3	45*	·	·	5	·
COc1ccc(C(=O)c2sc(Nc3ccccc3)nc2N)cc1	-1	25	-94	·	78*	-8
C[C@@H]1CN([C@H](C)CO)C(=O)c2cccc(NS(C)(=O)=O)c2O[C@H]1CN(C)CC1CC1	·	0	·	·	-17	·
CCOc1ccccc1C(=O)n1nc(C)cc1C	·	7	7	-5	114*	3
C[C@H]1CN([C@@H](C)CO)C(=O)c2cccc(NC(=O)NC3CCCCC3)c2O[C@@H]1CN(C)S(=O)(=O)c1ccc(F)cc1	·	1	·	·	-25	·
COc1ccccc1/C=C/C(=O)Nc1cccnc1Cl	0	-16	-66	69	1	-14
O=C(Nc1ccccc1)c1ccc(Br)o1	13	39	-39	42	-8	-5
COc1ccc(C(=O)/C=C/c2ccc(N(C)C)cc2)c(OC)c1	1	·	-14	·	·	3
CC(C)C(=O)N(c1ccc2oc(=O)sc2c1)S(=O)(=O)c1ccccc1	-2	4	11	-12	106*	-5
Cc1ccc(-n2ncc3c(=O)n(CC(=O)NC4CCCCC4)cnc32)cc1C	4	-4	-1	-1	2	4
Cc1cnc(NC(=O)Cc2c[nH]c3ccccc23)s1	7	8	-9	10	13	-15
COc1ccnc(CSC(N)=Nc2ccc(F)cc2)c1	·	56*	-32	30	-38	-20
CCCCCc1cc(=O)oc2c(C(CCN3CCCC(C)C3)c3cc(OC)c(OC)c(OC)c3)c(OC)cc(OC)c12 (stereo unspecified)	·	5	73*	-72	-6	21
O=C(COC(=O)c1cncc(Br)c1)Nc1ccc(N2CCCCC2)cc1	1	10	·	·	18	-2
COc1ccc(N2C3=[N+](CC2(C)O)c2ccccc2CC3)cc1 (stereo unspecified)	8	·	8	-6	·	69*
Cc1nc(C(=O)Nc2ccccc2)sc1C(=O)Nc1ccccc1	1	54*	-86	86*	-4	-18
O=c1[nH]c2c(s1)C=Nc1ccccc1N2	?	54*	14	-13	14	-14
CS(=O)(=O)N1CCN(C(=O)c2c(F)cccc2F)CC1	·	-7	1	2	20	1
